JMJD2A Tudor = qHTS Assay for Inhibitors of JMJD2A-Tudor Domain | Lysine-specific demethylase 4A (Homo sapiens), O75164 | AlphaScreen JMJD2A-Tudor / H3K4me3 peptide binding | Potency, µM (doses to about 114 µM), inactives show top-dose activity change, negative = inhibition, usual class: inhibitors | hit rate 4.4% among 390,000 | AID 504339, 2011; also: % is scaled to controls: 0 for no effect and ±100 for the full control effect; nearly all actives have a fitted effect of over 50% in size
Target sequence (O75164 whole entry, looked up, the tested form may be a part): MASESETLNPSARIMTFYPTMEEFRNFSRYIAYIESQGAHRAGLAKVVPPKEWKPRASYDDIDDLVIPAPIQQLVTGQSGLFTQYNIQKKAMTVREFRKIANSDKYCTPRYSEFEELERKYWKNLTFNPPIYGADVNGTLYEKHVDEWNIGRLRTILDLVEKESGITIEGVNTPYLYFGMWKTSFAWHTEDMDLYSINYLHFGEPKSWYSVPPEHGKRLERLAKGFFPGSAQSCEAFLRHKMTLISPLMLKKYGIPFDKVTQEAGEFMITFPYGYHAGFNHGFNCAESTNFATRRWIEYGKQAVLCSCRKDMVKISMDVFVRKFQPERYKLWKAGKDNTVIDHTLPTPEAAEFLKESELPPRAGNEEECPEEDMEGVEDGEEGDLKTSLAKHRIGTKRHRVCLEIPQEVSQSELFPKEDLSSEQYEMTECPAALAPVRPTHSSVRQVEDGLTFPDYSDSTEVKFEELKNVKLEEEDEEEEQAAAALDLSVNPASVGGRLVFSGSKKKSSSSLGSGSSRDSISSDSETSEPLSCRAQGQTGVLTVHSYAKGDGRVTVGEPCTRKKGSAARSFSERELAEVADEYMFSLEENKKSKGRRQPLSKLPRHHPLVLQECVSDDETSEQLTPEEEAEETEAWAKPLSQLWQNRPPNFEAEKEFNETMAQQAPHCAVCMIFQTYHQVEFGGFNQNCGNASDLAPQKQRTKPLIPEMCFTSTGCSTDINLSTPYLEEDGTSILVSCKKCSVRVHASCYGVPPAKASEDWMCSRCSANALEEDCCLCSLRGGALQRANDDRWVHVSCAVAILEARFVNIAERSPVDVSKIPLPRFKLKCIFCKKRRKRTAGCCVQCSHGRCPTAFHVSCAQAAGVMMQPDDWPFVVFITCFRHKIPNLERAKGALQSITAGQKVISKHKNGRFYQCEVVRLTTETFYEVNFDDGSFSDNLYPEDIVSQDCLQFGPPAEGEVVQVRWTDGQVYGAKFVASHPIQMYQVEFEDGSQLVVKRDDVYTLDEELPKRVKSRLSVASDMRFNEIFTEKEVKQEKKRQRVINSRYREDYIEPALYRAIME
G9a inh = qHTS Assay for Inhibitors of Histone Lysine Methyltransferase G9a; Potency, µM (top dose mostly 102 µM), inactives show top-dose activity, negative = inhibition, usual class: inhibitors; G9a H3K9 monomethylation, AlphaScreen, 2 h; AID 504332, 2011; hit rate 8.8% among 350,000; also: % is scaled to controls: 0 for no effect and ±100 for the full control effect; nearly all actives have a fitted effect of over 75% in size
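AlphaScreen read-out: biotin-H3K9 peptide (500 nM) methylation by 20 nM enzyme with 20 uM SAM, 2 h at room temperature after 15 min compound preincubation; anti-monomethyl H3K9 antibody plus donor/acceptor beads, 10 min dark.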
HP1b binding inh = HTS for Inhibitors of HP1-beta Chromodomain Interactions with Methylated Histone Tails. Chromobox protein homolog 1 (Homo sapiens), P83916. hit rate 0.56% among 390,000. Potency, µM (doses to about 114 µM), inactives show at the top dose activity change, negative = inhibition, hits mostly inhibitors. AlphaScreen HP1-beta / biotin-H3K9me3 peptide binding; also: nearly all actives have a fitted effect of over 70% in size
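Compound inhibition of the preformed complex between 50 nM HP1-beta and 50 nM biotinylated H3K9me3 peptide was read by AlphaScreen. Buffer was PBS pH 7.4 with 0.01% Tween-20. Incubations ran 30 min at room temperature, with 10 ug/mL donor/acceptor beads.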
Sfp inh = qHTS Assay for Inhibitors of Bacillus subtilis Sfp phosphopantetheinyl transferase (PPTase) | 4'-phosphopantetheinyl transferase ffp (Bacillus subtilis), Q9F4F7 | Biochemical Sfp PPTase activity, qHTS | Potency, µM, inactives show largest response in the series, negative = inhibition, most hits filed as inhibitors | hit rate 3.5% among 310,000 | AID 1490, 2009;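 also: the enzyme is Sfp with the accession as filed and its product quenches rhodamine fluorescence; 0% = enzyme reaction without inhibitor and -100% = no enzyme wells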
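Fluorescence-quenching assay with 15 nM Sfp, 5 uM rhodamine-CoA and 12.5 uM BHQ-2-labelled ybbR peptide in pH 7.6 Hepes/MgCl2 buffer. Enzyme was pre-incubated with compound for 15 min at room temperature. Rate was taken from the 30-min fluorescence change (525/598 nm).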
PLK1 PBD block = qHTS for Inhibitors of PLK1-PDB (polo-like kinase 1 - polo-box domain): Primary Screen; Serine/threonine-protein kinase PLK1 (Homo sapiens), P53350; AID 720504, 2013; Potency, µM, for the others: max response, negative = inhibition, hits mostly inhibitors; hit rate 2.8% among 360,000; Plk1 PBD binding of FITC phosphopeptide, fluorescence polarization; also: series mostly up to about 57 µM; % is scaled to controls: 0 for no effect and ±100 for the full control effect; nearly all actives have a fitted effect of over 65% in size
BAZ2B block = qHTS Assay for Inhibitors of BAZ2B; Bromodomain adjacent to zinc finger domain protein 2B (Homo sapiens), Q9UIF8; AlphaScreen BAZ2B-H3K14Ac peptide displacement; Potency, µM (titrated, usually from 114 µM), without a hit: top-dose activity change, negative = inhibition, hits mostly inhibitors; hit rate 4.4% among 360,000; AID 504333, 2011; also: % is scaled to controls: 0 for no effect and ±100 for the full control effect; nearly all actives have a fitted effect of over 60% in size
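AlphaScreen displacement of biotin-H3(5-23)K14Ac peptide (50 nM final) from BAZ2B (50 nM final) in PBS pH 7.4, 0.01% Tween-20; complex preformed 30 min RT, then compounds (top 110 uM) 30 min RT, beads 20 min dark.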
The depositor's hits bear a star; u = inconclusive; x = no result shown; [ ] = dose if it differs, or a comment. A selection: hits, their analogues and other compounds. The true share with any hit is near 12%. Calls follow the shape of the dose curve; as a rule, active = well fitted curve in the direction sought with a large enough effect; inconclusive = small, poorly fitted or top-dose-only effect, or another doubt; inactive = no such curve, though single readings can be large; an effect the other way counts as inactive or inconclusive. Potency is read from the fitted curve at half-maximal effect.

SMILES	JMJD2A Tudor	G9a inh	HP1b binding inh	Sfp inh	PLK1 PBD block	BAZ2B block
Cc1nnc(SCC(=O)NCc2ccc(N(C)C)cc2)c2nn(-c3ccccc3)c(C)c12	u	u	-17%	x	x	u
CC(=O)C1CCC2C3CCC4CC(=O)CCC4(C)C3C=CC12C (stereo unspecified)	2%	x	35%	x	-10%	x
COc1ccc(NS(=O)(=O)c2cc([N+](=O)[O-])ccc2NN=Cc2ccccc2OCC(=O)O)cc1	u	x	23%	x	u	x
Cc1cccc(-c2nc3c(cnn3-c3ccccc3)c(=O)n2-c2ccc(Cl)cc2)c1	-8%	-1%[59 µM]	22%	x	x	-23%
COC(=O)CN1CCN(C(c2ccccc2)c2ccccc2)CC1	-23%	56µM*	28%	-4%	-6%	8%
O=C(Nc1ccc(Br)cc1)C1C2C=CC3(O2)C1C(=O)N(CCN1CCCCC1)C3C(=O)NC1CCCCC1 (stereo unspecified)	-18%	50µM*	2%	14%	-9%	-16%
Cc1cc(C)cc(NC(=O)CS(=O)(=O)c2cccc3nsnc23)c1	-24%	u	10%	2%	-10%	-15%
O=C(C=Cc1ccc2c(c1)OCO2)C=Cc1ccc2c(c1)OCO2	x	x	x	x	-4%	x
CC(OC(=O)c1ccc2c(c1)NC(=O)CS2)C(=O)c1ccc(F)cc1 (stereo unspecified)	-14%	x	5%[57 µM]	x	1%	x
COc1ccc(C(C)=O)cc1COC(=O)c1cccnc1SC	-2%	1%	26%	2%	u	2%
O=C(/C=C/c1ccc(N2CCCCC2)c([N+](=O)[O-])c1)c1ccc(S(=O)(=O)N2CCCC2)cc1	-22%	4.5µM*	u	4%	-3%	u
Oc1c(C(c2ccccc2)N2CCC(O)CC2)sc2nc(-c3ccco3)nn12 (stereo unspecified)	-14%	-16%[59 µM]	9%	x	x	-33%
N#CC1=C(N)Oc2cc(O)ccc2C1c1ccccc1 (stereo unspecified)	-19%	0%[12.7 µM]	14%	4%	-4%	-24%
O=C(Nc1c(C(=O)Nc2ccccc2)cnn1-c1ccccc1)c1ccco1	-14%	8%[59 µM]	12%	0%	-6%	9%
CC(C)(C)C(=O)Nc1cc2c3c(c1)CCN3C(=O)CC2	5%	8%[59 µM]	27%	20%	4%	-12%
COc1ccccc1CNc1cc(-c2ccccc2C)ncn1	x	7%[0.501 µM]	x	3%	x	x
COC(=O)C/C=C1\c2ccc3c(c2[C@@H](OC)[C@@H]1C)OCO3	x	x	x	4%	x	x
CCc1ccc(CNC(=O)CN2C(=O)COc3ccccc32)cc1	-7%	6%[12.7 µM]	32%	11%	-1%	6%
O=c1n(Cc2ccccc2Cl)nc2n1-c1ccccc1SC2	43%	x	77%	-3%	3%	20%
COc1ccccc1C(=O)Nc1ccc2nc(N3CCC(C)CC3)cc(C)c2c1	19%	54%[59 µM]	87%	x	x	37%
O=C(c1ccncc1)N1CCC[C@@]2(CCN(C(c3ccccc3)c3ccccc3)C2)C1	x	1%[12.7 µM]	x	2%	x	x
Cc1ccc(S(=O)(=O)N[C@H]2COC(=O)C/C=C\[C@@H](C)COC(=O)C/C=C\[C@@H]2C)cc1	x	x	x	2%	x	x
O=C(O)CCC(=O)Nc1ccc2c(c1)Cc1cc(NC(=O)CCC(=O)O)ccc1-2	89µM*	39%[0.501 µM]	3%	-8%	u	u
COc1ccc(C)cc1NC(=O)C(c1ccccc1)N1CCNC(=O)C1 (stereo unspecified)	x	50µM*	x	20%	x	-9%
Cc1ccc(OCC(=O)c2c(N)n(C)c(=O)n(C)c2=O)c([N+](=O)[O-])n1	u	60%[12.7 µM]	20µM*	x	u	25µM*
SMILES	JMJD2A Tudor	G9a inh	HP1b binding inh	Sfp inh	PLK1 PBD block	BAZ2B block
Cc1cccc(-n2c(O)c(C=Nc3cccc(O)c3)c3ccccc3c2=O)n1	-13%[11.4 µM]	-6%	-19%	11%	15µM*	-27%
Cn1cccc1Cc1nnc(SCC(N)=O)n1-c1ccc(F)cc1	-13%	89µM*	41%	-29%	-12%	-6%
COc1ccc(CCNC(=O)c2cnn(-c3cccc(C)c3)c2C2CCN(C(=O)OC(C)(C)C)CC2)cc1OC	-24%	-19%[59 µM]	1%	x	x	0%[57.1 µM]
COc1ccc(-c2cc(C(F)(F)F)nc(SCc3cccc(C(=O)O)c3)n2)cc1	u	-8%	4%	15%	21µM*	-5%
C[C@H]1C2=C3C(CC[C@H]4C(OCc5ccc(F)cc5C(F)(F)F)OC[C@](C)([C@@H]34)N(C(=O)OC(C)(C)C)C2)C2COC(=O)OCC21 (stereo partly specified)	x	x	x	11%	x	x
O=C(NCC1CCCO1)C(=O)N/N=C/c1ccccc1C(=O)O (stereo unspecified)	-16%[11.4 µM]	14%	8%	4%	27µM*	-34%
CCn1ccc(C(=O)Nc2ncc(C)s2)n1	-20%	48%	13%	-3%	-12%	1%
O=C(N/N=C/c1cccc2ccccc12)c1cccs1	-23%	48%	18%	-13%	-1%	10%
O=C1C[C@@H](O)[C@@H](O)[C@H]2[C@@H]3C(=O)N(c4cccc(Oc5ccccc5)c4)C(=O)[C@@H]3CC[C@H]12	x	x	x	-8%	x	x
O=C(CSc1nnc2ccc(-c3ccncc3)nn12)Nc1ccc(F)cc1	-4%	6.3µM*	4%	x	-7%	-26%
COc1ccc2cc(CO)c(Cl)nc2c1	-13%	26%	-6%	20%	6.7µM*	x
CSc1nnc(C)c(/C=C/NOCc2cccc(F)c2)n1	-26%	22µM*	5%	-9%	0%	u
COc1cc(NC(=O)NCCN2CCN(c3ccc(Cl)cc3)CC2)ccc1C	-33%	u	-19%	10%	-3%	u
O=C(CN1CCOCC1)Nc1ccc2c(c1)OCCO2	32µM*	20µM*	u	u	0%	50µM*
CC(C(=O)NC(C)(C)C)n1c(C(c2ccccc2)c2ccccc2)nc2ccccc21 (stereo unspecified)	x	x	x	x	-9%	x
CCOC(=O)c1c(/N=C/N(C)C)sc(/C=N/Nc2ccccc2)c1-c1ccc(Cl)cc1	u	u	-5%	14%	30µM*	-6%
Cc1cc(NC(=O)CN(C)CCOc2ccccc2)ccc1Br	0.79µM*	12%	u	-29%	-2%	35µM*

Screens (PubChem)
